Gal4-VP16 FLuc = inhibits Gal4-VP16 luciferase reporter, ROR gamma counter-screen | Drosophila S2 Gal4-VP16 UAS-luciferase, luminescence, 20 h | Potency, µM (titrated, usually from 53.6 µM), for the others: at the top dose activity, negative = inhibition, most hits filed as inhibitors | 310,000 compounds, 3.5% hits;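 note: Gal4-VP16 expression switched on by copper sulfate through the metallothionein promoter; % is set by controls: 0 for no effect and ±100 for the full control effect; nearly all actives have a fitted effect of over 50% in size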
Sfp inh = Sfp phosphopantetheinyl transferase inhibition; Potency, µM, for inactives: largest response in the series, negative = inhibition, actives largely listed as inhibitors; 310,000 compounds, 3.5% hits; Biochemical Sfp PPTase activity, qHTS; AID 1490;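 note: the enzyme is Sfp with the accession as filed and its product quenches rhodamine fluorescence; 0% = enzyme reaction without inhibitor and -100% = no enzyme wells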
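Step 1, compound plus 15 nM Sfp-PPTase, 15 min, room temperature. Step 2, add rhodamine-CoA (5 uM) and BHQ-2-YbbR (12.5 uM). Step 3, read 525/598 nm fluorescence at 0 and 30 min.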
RORg inh = ROR gamma (mouse) transcription inhibition | 310,000 compounds, 5.4% hits | Drosophila S2 Gal4-RORgamma UAS-luciferase reporter, 20 h | P51450 | Potency, µM (doses to about 53.6 µM), inactives show top-dose activity change, negative = inhibition, actives largely listed as inhibitors; note: % is set by controls: 0 for no effect and ±100 for the full control effect; nearly all actives have a fitted effect of over 60% in size
Target sequence (P51450 whole entry, looked up, the tested form may be a part): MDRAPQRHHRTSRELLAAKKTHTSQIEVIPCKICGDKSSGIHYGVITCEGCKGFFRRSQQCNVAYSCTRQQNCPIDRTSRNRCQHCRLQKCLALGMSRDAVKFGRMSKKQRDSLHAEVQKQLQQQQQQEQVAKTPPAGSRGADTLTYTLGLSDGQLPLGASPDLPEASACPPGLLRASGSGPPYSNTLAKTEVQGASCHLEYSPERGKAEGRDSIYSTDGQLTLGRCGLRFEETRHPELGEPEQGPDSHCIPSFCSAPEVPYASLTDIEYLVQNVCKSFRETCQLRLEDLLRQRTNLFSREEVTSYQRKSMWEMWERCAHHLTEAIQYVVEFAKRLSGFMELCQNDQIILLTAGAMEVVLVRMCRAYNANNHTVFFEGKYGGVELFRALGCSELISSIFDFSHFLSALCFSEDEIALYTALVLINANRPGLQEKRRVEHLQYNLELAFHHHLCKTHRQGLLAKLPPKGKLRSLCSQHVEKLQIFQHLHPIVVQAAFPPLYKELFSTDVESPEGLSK
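ROR gamma transcriptional activity was tracked as Gal4-UAS luciferase output in stably transfected Drosophila Schneider cells, with compound added 1 hr before 700 uM copper sulfate induction and a 20 hr ambient-temperature incubation.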
ClpP mod = qHTS Assay for Activators of ClpP | ATP-dependent Clp protease proteolytic subunit (Bacillus subtilis (strain 168)), P80244 | AID 651965, 2013 | 340,000 compounds, 1.9% hits | purified B. subtilis ClpP, FRET peptide cleavage, 20 min | Potency, µM (doses to about 57.5 µM), for inactives: at the top dose activity change, negative = active; active = well fitted falling curve with a large enough effect; inconclusive = small, poorly fitted or top-dose-only effect; inactive = no such curve, though single readings can be large or run the other way; note: the source files actives as falling curves though it sought activators and does not explain the sign; nearly all actives have a fitted effect of over 65% in size
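FRET quenching reversal measured ClpP activation: 10 microg/mL B. subtilis ClpP at pH 8 with the FRET-FV decapeptide, read at 430 nm after 320 nm excitation. The 20-min minus 0-min signal was scaled between DMSO/no-enzyme wells and ADEP (5.8 microM final).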
Epigenetic reg = derepresses silenced GFP reporter in murine cells. murine LDR cells, GFP reporter derepression, 30 h. Potency, µM (top dose mostly 53.9 µM), for inactives: top-dose GFP activation, actives largely listed as activators. 280,000 compounds, 0.2% hits. AID 1865; note: % of control where 0% means no effect; nearly all actives have a fitted effect of over 60% in size
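Murine LDR cells carrying a silenced, genomically integrated CMV-driven GFP reporter were exposed to compound for 30 hours at 37 C. After PBS washes, GFP-positive cells (20–120 um objects) were counted by laser-scanning microplate cytometry.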
PINK1 modulator = modulators of PINK1 expression; PINK1 immunofluorescence, high-content cytometry, 24 h; Potency, µM (doses to about 76.6 µM), inactives show at the top dose activation (PINK1 increase), most hits filed as activators; 410,000 compounds, 0.2% hits; AID 624263; active = well fitted activation curve with a large enough effect; inconclusive = small, poorly fitted or top-dose-only effect; cell line not stated here; note: % of control where 0% means no effect; nearly all actives have a fitted effect of over 65% in size
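Fluorescence from anti-PINK1 antibody, together with nuclear and cell stains, was scanned on a laser-scanning cytometer. Before staining, stable-line cells were incubated 24 hours with compounds at 5 concentrations; primary antibody 12 h at 10 degrees C.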
* hit, by the source's call; ? = inconclusive; nt = no result shown; [ ] = another dose, or the depositor's remark. An excerpt weighted towards active compounds, which were near 8.1% of everything screened. Unless noted, calls come from the whole dose curve; as a rule, active = well fitted curve in the direction sought with a large enough effect; inconclusive = small, poorly fitted or top-dose-only effect, or another doubt; inactive = no such curve, though single readings can be large; an effect the other way counts as inactive or inconclusive. Potency is the fitted concentration of half-maximal effect.

SMILES	Gal4-VP16 FLuc	Sfp inh	RORg inh	ClpP mod	Epigenetic reg	PINK1 modulator
O=C(c1ccc(=O)oc1)N1CCN(c2ccc(F)cc2)CC1	2%	13%	-11%	32µM*	0%	-1%
CN(C)/[N+]([O-])=N/Oc1cc(O/[N+]([O-])=N/N2CCCC2CO)c([N+](=O)[O-])cc1[N+](=O)[O-] (centres undefined)	-5%	79µM*	21%	nt	nt	nt
CCC(CC)c1nnc(NC(=O)COc2ccc3c(c2)OCO3)s1	2%	25µM*	-4%	nt	nt	1%
COc1ccc(C2CC(=O)c3sc(N)nc3C2)cc1 (centres undefined)	-4%	?	23%	-1%	0%	-2%
CCCOc1ccc(C(=O)NNC(=S)NC(=O)c2ccccc2[N+](=O)[O-])cc1	20µM*	31%	18µM*	0%	nt	1%
FC(F)(F)c1ccc(Cl)c(NC(=S)N/N=C/c2ccccc2C(F)(F)F)c1	0.56µM*	5%	0.32µM*	-2%	2%	1%
COc1ccc(Nc2nc3ccccc3c(=O)s2)c(OC)c1	?	3%	?	-1%	-1%	-1%
Cc1ccccc1C(=O)N1CCC(c2nc3ccccc3s2)CC1	nt	nt	nt	0%	-2%	3%
CCOc1ccc(CNC(=O)c2ccc3c(Cl)c4c(nc3c2)CCCC4)cc1	nt	nt	nt	-14%	0%	3%
CC1(C)OB(c2cnc(C#N)nc2)OC1(C)C	nt	nt	nt	-4%	nt	0%
COc1ccc(-c2ncc3ccccn23)cc1	27%	79µM*	-37%	?	-2%	-3%
COC(=O)c1ccccc1-c1cc(C)cc2c1OC(CNC(=O)c1cc(C)on1)C2 (centres undefined)	nt	nt	nt	nt	nt	0%
CN1CCN(Cc2nc3ccccc3c(=O)n2Cc2nc(-c3ccc([N+](=O)[O-])cc3)cs2)CC1	18µM*	-16%	7.9µM*	1%	-1%	-1%
c1ccc2[nH]ccc2c1	-2%	17%	9%	nt	nt	nt
Cc1c(C(=O)Oc2cccc3cccnc23)oc2ccccc12	6.3µM*	?	3.2µM*	nt	?	1%
CCOC(=O)c1c(NC(=O)Nc2ccc(F)cc2)sc2c1CCN(C)C2	-7%	5%	4%	nt	1%	4%
Cc1cc(Cl)ccc1Nc1nc(NCc2ccco2)nc2nccnc12	nt	nt	nt	0%	nt	0%
Fc1ccc(-c2cc(-c3cccs3)cc(-c3ccccc3)n2)cc1	0%	4%	-17%	28µM*	0%	7%
CN1C=CC2=C(C#N)C(N)C(C#N)(C#N)C(c3ccccc3)C2C1 (centres undefined)	-15%	1%	-12%	28µM*	-2%	11µM*
Cc1ccc2nc(SCC(=O)N3CCC4(CC3)CC4C(=O)Nc3ccc(F)c(F)c3)[nH]c2c1 (centres undefined)	nt	nt	nt	nt	nt	0%
COc1ccc(-c2nnc(NC(=O)C3CCCO3)s2)cc1 (centres undefined)	-9%	9%	?	13µM*	-1%	-2%
CC1CCCC(C)N1NC(=S)Nc1ccc(OC(F)F)cc1 (centres undefined)	6.3µM*	0%	3.2µM*	1%	-1%	0%
NC(=S)N/N=C/c1c(O)c(Br)cc2oc3c(c12)CCCC3	?	6%	7.9µM*	nt	1%	-3%
Cc1cc(C)nc(/N=C(\N)Nc2ccc3c(c2)OCCO3)n1	-7%	-6%	12%	1%	14%	11%
Cc1ccc(C(=O)Nc2cccc(C(=O)O)c2)cc1	18µM*	17%	5µM*	-2%	-3%	-1%
CCN1CCN(C(=O)c2ccc(-c3nc4ccccc4s3)s2)CC1	0%	1%	16%	4%	1%	0%
CCC(C)Nc1nc(CN2CCOCC2)nc2sc3c(c12)CCC3 (centres undefined)	?	3%	11µM*	-10%	1%	0%
CCOC(=O)c1c(C)[nH]c(C=Nc2ccc(OC)cc2)c1O	21%	10%	?	-5%	0%	1%

Compound activity deposited in PubChem by National Center for Advancing Translational Sciences (NCATS).
